Results as given in PubChem BioAssay (NCI).
Compounds without any hit were thinned out: in the full panel of roughly 83,000, 20% have a hit.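 Method: cells in 96-well plates; compound added at one concentration; 48 h incubation; percent growth measured; values under 10 scored active.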 Values without a mark were called inactive. Active and inactive are the calls of the source.

System: A498 renal
Assay: NCI-60 one-dose screen, 48 h (100 = growth as untreated, 0 = no growth, -100 = all killed)
Details: 10 µM unless noted

| Compound | growth |
| --- | --- |
| O=C(COc1ccc(NC(=O)Nc2ccc(Cl)cc2)cc1)N/N=C/c1ccccc1 | -94.3% (active) |
| COc1cc(/C=C/C(=O)c2ccccc2)ccc1Oc1nc(Nc2ccc(F)cc2)nc(N(C)C)n1 | 48.8% |
| CN(C)CCCNC(=O)c1cc(NC(=O)c2cc(NC(=O)c3ccc(/C=C/c4ccccc4)cc3)cn2C)cn1C | 103% |
| COc1ccc(C(=O)/C=C/c2ccc(Oc3nc(Nc4ccc(F)cc4)nc(N(C)C)n3)c(OC)c2)cc1 | 78.3% |
| CN(C)CCOc1ccc(C(=O)C2[C@H](c3ccc(Cl)cc3)[C@@H](c3ccccc3)NC23C(=O)Nc2ccc(Br)cc23)cc1 (stereo partly drawn) | 96% |
| COc1ccc(-c2ccc(SCC(=O)NCCc3ccc(S(N)(=O)=O)cc3)nn2)cc1 | 123% |
| Cc1nc(Nc2ncc(C(=O)Nc3c(C)cccc3Cl)s2)cc(N2CCN(CCCNC(=O)COc3ccc(C4CCC(=O)NC4=O)cc3)CC2)n1 (stereo not drawn) | 7.95% (active) |
| C=C1CCC2C3(C)COC(c4ccc(F)cc4)OC3CCC2(C)C1C/C=C1/C(=O)OCC1O (stereo not drawn) | 89.6% |
| O=c1onc(-c2cc3ccccc3nc2Cl)n1-c1cccc2ccccc12 | 90.8% |
| O=C1NC(=O)/C(=C/c2ccccc2OCc2cc3ccccc3nc2Cl)S1 | 122% |
| O=C(COc1ccc(NC(=O)Nc2ccc(Cl)c(Cl)c2)cc1)N=Nc1c(O)[nH]c2ccc(Br)cc12 | -54.9% (active) |
| COc1cccc(/C=C/c2nc3ccccc3c(=O)n2CC(=O)Nc2ccc(Cl)cc2)c1 | 25.1% |
| COc1ccc(C(=O)/C=C/c2cccc(Cl)c2)cc1S(N)(=O)=O | 111% |
| COc1cc(C2CC(c3cc(OC)c(OC)c(OC)c3)=NN2c2ccccc2)ccc1OCc1ccc(C)cc1 (stereo not drawn) | 102% |
| CCOP(=O)(OCCCl)c1nc(-c2ccc(C)cc2)oc1NCc1ccccc1 (stereo not drawn) | 99.3% |
| Cc1ccccc1[C@H]1C(C(=O)c2ccc(Cl)cc2)C2(N[C@@H]1c1ccccc1)C(=O)Nc1ccccc12 (stereo partly drawn) | -8.76% (active) |
| Cc1ccccc1[C@H]1C(C(=O)c2ccc(Cl)cc2)C2(N[C@@H]1c1ccccc1)C(=O)Nc1ccc(Br)cc12 (stereo partly drawn) | 44.3% |
| Cc1cc(=O)oc2cc(OCCOc3ccc(/C=C/C(=O)Nc4ccccc4N)cc3)ccc12 | 14.4% |
| COc1cccc(/C=C/C(=O)c2ccc(OC)c(S(N)(=O)=O)c2)c1 | 115% |

| Compound | growth |
| --- | --- |
| Cn1cc(NC(=O)c2cc(NC(=O)c3ccc(/C=C/c4ccccc4)cc3)cn2C)cc1C(=O)NCCCN1CCOCC1 | 90.6% |
| CN1CCN(Cc2ccc(C(=O)Nc3cccc(C#Cc4cccc5[nH]nc(N)c45)c3)cc2C(F)(F)F)CC1 | -80.7% (active) |
| CCCn1cc(-c2nc(Nc3ccc(C(=O)NCCCCNc4cccc5c4C(=O)N(C4CCC(=O)NC4=O)C5=O)cc3)nc3[nH]ccc23)cn1 (stereo not drawn) | -2.58% (active) |
| COc1c(F)ccc(C(=O)Nc2ccc3nc(NC(=O)C4CCCN(S(=O)(=O)c5ccc(C(F)(F)F)cc5)C4)sc3c2)c1F (stereo not drawn) | 96.7% |
| Cn1nc(C(F)(F)F)cc1-c1cc(Cl)c(COc2ccc(Cl)cc2)c(-c2ccc(Cl)c(C(F)(F)F)c2)c1O | -11.9% (active) |
| COc1ccc(C(=O)/C=C/c2ccccc2Br)cc1S(N)(=O)=O | 93.3% |
| COc1ccc2c(c1)c(/C=N/Nc1ccc3ccccc3n1)cn2C | 83.3% |
| COc1c(F)ccc(C(=O)Nc2ccc3nc(NC(=O)C4CCCN(S(=O)(=O)c5ccc(Br)c(F)c5)C4)sc3c2)c1F (stereo not drawn) | 112% |
| COc1cc(OC)cc(-c2cc3ccc(N(C)C)cc3c(=O)[nH]2)c1 | 121% |
| Clc1cccc(-c2ccc(OCCCN3CCN(c4ccncc4)CC3)cc2)c1 | 65.5% |
| CC12CC[C@@H]3[C@]4(C)COC(c5cn[nH]c5-c5ccc(Br)cc5)O[C@@H]4CC[C@@]3(C)[C@@H]1CC(C1=CCOC1=O)O2 (stereo partly drawn) | 97.8% |
| CC12CC[C@@H]3[C@]4(C)COC(c5cn[nH]c5-c5cccc(Cl)c5)O[C@@H]4CC[C@@]3(C)[C@@H]1CC(C1=CCOC1=O)O2 (stereo partly drawn) | 73.6% |
| CCCSc1nc(Nc2ccc(S(N)(=O)=O)cc2)c(C#N)c(-c2ccc(Cl)cc2)n1 | -41.8% (active) |
| COc1ccc(-c2nc3ccc(C(=O)NN4C(=O)c5ccc([N+](=O)[O-])cc5C4=O)cc3[nH]2)cc1 | 103% |
| C=C1CC[C@@H]2[C@]3(C)COC(c4cn[nH]c4-c4ccc(Br)cc4)O[C@@H]3CC[C@@]2(C)[C@@H]1C/C=C1/C(=O)OCC1O (stereo partly drawn) | 97.8% |
| Cc1cnc(C(=O)NNc2nc3cc(F)ccc3n3c(C(=O)N4CC5CC(C4)N5)ccc23)cn1 | 88.6% |
| CCCSc1nc(Nc2ccc(S(N)(=O)=O)cc2)c(C#N)c(-c2cc(OC)c(OC)c(OC)c2)n1 | 80.8% |
| C=C1CCC2C3(C)COC(c4ccccc4)OC3CCC2(C)C1CC(NCc1ccccc1)C1=CCOC1=O (stereo not drawn) | 76.6% |
| C=C1CC[C@@H]2[C@]3(C)COC(c4ccccc4)O[C@@H]3CC[C@@]2(C)[C@@H]1C/C=C1/C(=O)OCC1OC(C)=O (stereo partly drawn) | 129% |
